The structures appear in SMILES notation. Values without a mark were called inactive. Records with an inconclusive call do not appear. Activity calls are given as the source filed them. Unless noted, calls come from the whole dose curve; as a rule, active = well fitted curve in the direction sought with a large enough effect; inconclusive = small, poorly fitted or top-dose-only effect, or another doubt; inactive = no such curve, though single readings can be large; an effect the other way counts as inactive or inconclusive.

The source of these data is PubChem BioAssay (NCATS).

Assay [1] concerns the target Alpha-galactosidase A (Homo sapiens) (UniProt P06280). Put plainly: Counterscreen for Glucocerebrosidase Inhibitors: qHTS Assay for Human alpha-Galactosidase at pH 4.5 (AID 992). Note: 0% is about no effect. The essentials:
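Steps: enzyme (2 nM final), then compound across 0.7 nM to 77 uM, then 80 uM fluorogenic galactopyranoside substrate; incubate 20 min at room temperature; quench at pH 10; measure fluorescence at 365/440 nm.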
For orientation: The purpose of a counterscreen is to sort out artefacts and off-target activity.

Assay [2] is described as follows: Cell Viability - Hek293 (AID 427;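 active = compounds whose dose-response curve shows a full or clear partial loss of cell viability, called from curve shape rather than a numeric limit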;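 note: potency is the fitted concentration of half-maximal effect; cells exposed to compound for 40 hours at 37 °C before reading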). The following applies: qHTS. The essentials: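 HEK293 cells in complete medium were exposed to compound for 40 hr at 37 °C, then cellular ATP was read by CellTiter-Glo luminescence. Data were normalized to DMSO (basal) and 100 uM tamoxifen (100% inhibition), and AC50 came from Hill fits.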
Assay [3] in a line: Cell Viability - SK-N-SH (AID 435; calls by dose curve;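 note: potency is the fitted concentration of half-maximal effect; compound exposure lasted 40 h at 37 °C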). The following applies: SK-N-SH neuroblastoma cell viability qHTS. The essentials:
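Cells seeded at 1500 per well and incubated 5 hr at 37 °C. Compound added, then 40 hr at 37 °C. CellTiter-Glo added, 20 min at room temperature, luminescence read.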
On the technique in general: Quantitative high-throughput screening tests each substance at several concentrations.

A short description of assay [4]: Cell Viability - N2a (AID 540).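 Note: plate controls were DMSO alone for no effect and tamoxifen control for full effect; nearly all actives have a fitted effect of over 45% in size.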 To be noted: N2a mouse neuroblastoma cell viability; activity change, negative = cytotoxicity: at 92.2 µM (top of the series). A digest of the protocol:
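CellTiter-Glo ATP luminescence, read 20 min after reagent at room temperature, reported viability following 40 h compound treatment at 37 °C. N2a mouse neuroblastoma cells seeded 1500/well; Hill equation gave AC50.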

Assay [5] in a line: Cell Viability - LYMP2-009 (AID 968).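 Note: 0% = DMSO alone and the full-kill end = tetraoctylammonium bromide at 92 µM; nearly all actives have a fitted effect of over 55% in size.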
Assay [6] is described as follows: Cell Viability - LYMP2-015 (AID 971).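 Note: 0% = DMSO only and full effect = 92 µM tetraoctylammonium bromide; nearly all actives have a fitted effect of over 55% in size.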 The essentials: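 Cytotoxicity readout: decrease in intracellular ATP (CellTiter-Glo luminescence) in 2500 LYMP2-015 lymphoblastoid cells/well after 24 h compound exposure at 37 C. Concentration-response data fitted with the standard Hill equation to give AC50.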
Assay [7] can be described thus: Cell Viability - LYMP2-010 (AID 981). Note: % is set by controls: 0 for no effect and ±100 for the full control effect; nearly all actives have a fitted effect of over 55% in size. The essentials: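 CellTiter-Glo ATP luminescence measured cytotoxicity after 24 h compound exposure at 37 C. LYMP2-010 cells were seeded at 2500/well, with tetraoctylammonium bromide as control; concentration-response curves gave AC50 values by the Hill equation.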
Assay [8] has as its target Vitamin D3 receptor (Homo sapiens) (UniProt P11473). Put plainly: qHTS assay for small molecule antagonists of vitamin D receptor signaling (AID 588541; calls by dose curve;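 note: receptor activated by calcitriol during compound treatment; % is set by controls: 0 for no effect and ±100 for the full control effect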). A digest of the protocol:
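VDR-UAS-bla HEK293T cells in 2% charcoal-stripped FBS were stimulated with 1-alpha,25-dihydroxyvitamin D3 (3 nM final) plus compound for 16 h at 37 C. The beta-lactamase CCF4 readout was normalized to 50 nM agonist and DMSO, and Hill fits gave IC50.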

Assay [9] shares this target. As to the kind of experiment: qHTS assay for small molecule agonists of vitamin D receptor signaling (AID 588543; calls by dose curve;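 note: 0% = DMSO basal and 100% = reference agonist control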). The essentials:
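qHTS in agonist mode: compound titrations stimulate a VDR-driven β-lactamase reporter in HEK293T cells over 16 h at 37 °C. Response normalized to 50 nM 1α,25-dihydroxyvitamin D3 = 100%, DMSO = 0%; Hill fitting gives EC50 and maximal response.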

Assay [10] concerns the target Thyroid hormone receptor beta (Homo sapiens) (UniProt P10828). Put plainly: qHTS assay for small molecule agonists of thyroid hormone receptor beta signaling (AID 588545; calls by dose curve;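 note: 0% = DMSO only and 100% = 10 nM T3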). A digest of the protocol:
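TR-UAS-bla-GripTite HEK 293 cells in medium with 2% charcoal/dextran FBS, 0.1 mM NEAA and 1 mM sodium pyruvate were treated with titrated compounds for 18 hrs at 37 C. Beta-lactamase reporter was read with CCF4 dye (ex 405, em 460/530 nm); EC50 from Hill fits.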

Assay [11] has as its target Tumor necrosis factor (Homo sapiens) (UniProt P01375). As to the kind of experiment: qHTS assay to identify small molecules that stimulate Tumor Necrosis Factor-alpha (TNF-alpha) secretion (AID 651757; active = well fitted curve in the direction sought with a large enough effect in the signal ratio; the % refers to the signal ratio; note: 0% is about no effect). The essentials: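 Secreted TNF-alpha quantified by TR-FRET sandwich of two labeled anti-TNF-alpha antibodies, incubated 3 hr at room temperature. Preceded by 17 hr, 37 C compound treatment of THP-1 cells at 3000 cells/well.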

Assay [12] concerns the target Nuclear receptor ROR-gamma (Homo sapiens) (UniProt P51449). Put plainly: qHTS assay for small molecule antagonists of the retinoid-related orphan receptor gamma (ROR-gamma) signaling pathway (AID 651802). Note: nearly all actives have a fitted effect of over 60% in size. Note: potency is the fitted concentration of half-maximal effect. The essentials:
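Luminescence (One-Glo, 30 min RT) measured 16 h after compound addition and doxycycline induction at 37C. Reporter: RORE-luciferase under TET-inducible ROR-gamma in CHO cells.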

Assay [13] is described as follows: Cell Viability - SH-SY5Y (AID 544).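 Note: 0% = DMSO alone and -100% = 100 µM tamoxifen; nearly all actives have a fitted effect of over 55% in size.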 To be noted: SH-SY5Y neuroblastoma cell viability; viability change, negative = cytotoxic: at 92.2 µM (top of the series). A digest of the protocol:
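Cytotoxicity measured via ATP-dependent luciferase luminescence (CellTiter-Glo) following 40 h, 37 °C exposure of 1500 SH-SY5Y cells per well. Concentration-response data were fitted with the standard Hill equation to give AC50.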

Assay [14] can be described thus: Cell Viability - LYMP2-017 (AID 972). For activity change, negative = cytotoxicity: % is set by controls: 0 for no effect and ±100 for the full control effect. Note: nearly all actives have a fitted effect of over 55% in size. Note: potency is the fitted concentration of half-maximal effect. The essentials: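 CellTiter-Glo luminescence (cellular ATP, 30 min RT) measured cytotoxicity after 24 hr compound treatment at 37 C. Cells were a human lymphoblastoid line, LYMP2-017, plated at 2500/well and incubated 5 hr first; concentration-response fitted with Hill equation for AC50.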
A short description of assay [15]: Cell Viability - LYMP2-022 (AID 987).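 For viability change, negative = cytotoxic: 0% = DMSO alone and full effect = tetraoctylammonium bromide at 92 µM.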 Note: nearly all actives have a fitted effect of over 55% in size. Note: potency is the fitted concentration of half-maximal effect. The essentials: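 Cytotoxicity read as decreased cellular ATP (CellTiter-Glo luminescence, 30 min room temperature) after 24 hours compound exposure of 2500 lymphoblastoid LYMP2-022 cells/well at 37 C. Concentration-response data fitted with standard Hill equation for AC50.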
A short description of assay [16]: qHTS assay for environmental chemicals that activate the Aryl hydrocarbon Receptor (AhR) signaling pathway (AID 651777). Note: % of control where 0% means no effect; nearly all actives have a fitted effect of over 15% in size. The following applies: 1A2-DRE human hepatoma cells, luciferase, 24 h; activation: active compounds read high. The essentials:
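Following a 24 hr incubation with test chemicals at 37 C and 5% CO2, 1A2-DRE human hepatoma cells received One-Glo reagent; after 30 min at room temperature, luciferase output reflected CYP1A2 induction via AhR.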

A short description of assay [17]: qHTS assay for small molecule agonists of the antioxidant response element (ARE) signaling pathway measured by Nrf2-dependant transcriptional activity (AID 720636; active = well fitted curve in the direction sought with a large enough effect in the repeat runs; an effect the other way counts as inactive or inconclusive;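 note: HepG2 cells with an ARE-driven luciferase reporter; % of control where 0% means no effect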). The essentials:
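ONE-Glo luminescence, read 30 min after reagent addition at room temperature, reflected ARE reporter activity in HepG2 cells that had been incubated with compound for 16 hr at 37 C in 1% dialyzed FBS.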

The target in assay [18] is Nuclear receptor subfamily 1 group I member 2 (Rattus norvegicus) (UniProt Q9R1A7). As to the kind of experiment: qHTS assay for small molecule activators of the rat pregnane X receptor (rPXR) signaling pathway (AID 651751; call rule not given here; note: 0% is about no effect). To be noted: rPXR reporter cells, luciferase (One-Glo), 24 h.
Assay [19] in a line: qHTS assay for small molecule activators of the human pregnane X receptor (PXR) signaling pathway (AID 720659; call rule not given here; note: 0% is about no effect).
A short description of assay [20]: qHTS assay for small molecule agonists of the antioxidant response element (ARE) signaling pathway (AID 651741; active = well fitted activation curve with a large enough effect in the signal ratio; the % refers to the signal ratio; note: potency is the fitted concentration of half-maximal effect). The essentials:
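Stably integrated ARE-beta-lactamase reporter HepG2 cells; 16 h compound incubation, 37 C; LiveBLAzer FRET substrate 2 h at room temperature; fluorescence intensity.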

Nuclear receptor subfamily 1 group I member 2 (Rattus norvegicus), sequence (Q9R1A7 whole entry, looked up): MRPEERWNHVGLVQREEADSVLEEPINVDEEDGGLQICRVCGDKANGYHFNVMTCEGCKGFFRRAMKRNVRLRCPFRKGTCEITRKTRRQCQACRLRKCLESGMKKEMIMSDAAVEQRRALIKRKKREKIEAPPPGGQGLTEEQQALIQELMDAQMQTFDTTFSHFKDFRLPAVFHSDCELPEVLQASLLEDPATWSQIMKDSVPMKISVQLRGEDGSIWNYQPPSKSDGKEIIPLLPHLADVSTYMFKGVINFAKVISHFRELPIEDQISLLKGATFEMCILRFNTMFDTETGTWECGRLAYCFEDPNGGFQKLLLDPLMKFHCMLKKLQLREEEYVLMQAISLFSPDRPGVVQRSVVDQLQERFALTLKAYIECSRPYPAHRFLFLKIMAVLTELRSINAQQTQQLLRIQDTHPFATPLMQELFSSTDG
Vitamin D3 receptor (Homo sapiens), sequence (P11473 whole entry, looked up): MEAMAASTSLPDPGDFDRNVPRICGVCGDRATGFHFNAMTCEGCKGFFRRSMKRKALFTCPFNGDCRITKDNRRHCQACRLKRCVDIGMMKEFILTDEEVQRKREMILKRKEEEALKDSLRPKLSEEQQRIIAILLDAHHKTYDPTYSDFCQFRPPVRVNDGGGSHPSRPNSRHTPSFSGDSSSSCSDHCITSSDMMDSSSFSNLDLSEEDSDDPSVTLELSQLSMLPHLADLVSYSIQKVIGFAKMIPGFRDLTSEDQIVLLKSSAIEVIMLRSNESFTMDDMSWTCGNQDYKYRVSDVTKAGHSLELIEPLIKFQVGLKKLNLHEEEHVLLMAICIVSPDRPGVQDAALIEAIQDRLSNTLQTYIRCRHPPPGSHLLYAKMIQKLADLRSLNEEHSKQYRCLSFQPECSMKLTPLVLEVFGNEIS
Alpha-galactosidase A (Homo sapiens), sequence (P06280 whole entry, looked up): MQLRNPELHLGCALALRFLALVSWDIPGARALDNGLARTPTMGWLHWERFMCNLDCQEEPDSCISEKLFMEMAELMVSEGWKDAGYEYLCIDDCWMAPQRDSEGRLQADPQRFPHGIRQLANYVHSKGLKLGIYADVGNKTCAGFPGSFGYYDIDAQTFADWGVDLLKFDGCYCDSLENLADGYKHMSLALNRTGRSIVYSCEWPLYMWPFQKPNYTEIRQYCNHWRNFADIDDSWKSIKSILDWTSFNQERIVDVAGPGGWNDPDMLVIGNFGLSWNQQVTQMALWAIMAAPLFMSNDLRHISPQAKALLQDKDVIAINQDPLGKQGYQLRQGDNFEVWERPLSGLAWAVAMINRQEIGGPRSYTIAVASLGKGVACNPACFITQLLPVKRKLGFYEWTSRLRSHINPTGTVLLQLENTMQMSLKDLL
Tumor necrosis factor (Homo sapiens), sequence (P01375 whole entry, looked up): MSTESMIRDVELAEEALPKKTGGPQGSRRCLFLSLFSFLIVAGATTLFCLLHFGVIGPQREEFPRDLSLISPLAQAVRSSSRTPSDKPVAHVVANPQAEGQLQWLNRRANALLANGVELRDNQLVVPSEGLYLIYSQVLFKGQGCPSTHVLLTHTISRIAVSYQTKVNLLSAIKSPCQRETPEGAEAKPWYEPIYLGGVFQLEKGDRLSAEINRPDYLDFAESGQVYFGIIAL
Nuclear receptor ROR-gamma (Homo sapiens), sequence (P51449 whole entry, looked up): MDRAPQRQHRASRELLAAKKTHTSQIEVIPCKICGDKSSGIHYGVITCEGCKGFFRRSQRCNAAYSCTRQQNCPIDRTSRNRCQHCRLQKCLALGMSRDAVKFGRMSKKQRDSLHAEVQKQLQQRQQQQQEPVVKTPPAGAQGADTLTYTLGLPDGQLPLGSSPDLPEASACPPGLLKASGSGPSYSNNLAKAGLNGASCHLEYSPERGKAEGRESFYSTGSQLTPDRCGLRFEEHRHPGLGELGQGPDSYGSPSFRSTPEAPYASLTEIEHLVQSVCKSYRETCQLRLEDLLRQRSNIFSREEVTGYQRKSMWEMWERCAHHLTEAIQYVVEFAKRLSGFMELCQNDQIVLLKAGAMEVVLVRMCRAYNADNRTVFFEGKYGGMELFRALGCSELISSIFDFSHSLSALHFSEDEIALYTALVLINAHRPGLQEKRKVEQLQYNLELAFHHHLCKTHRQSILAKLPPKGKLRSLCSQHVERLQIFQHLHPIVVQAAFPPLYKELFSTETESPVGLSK
Thyroid hormone receptor beta (Homo sapiens), sequence (P10828 whole entry, looked up): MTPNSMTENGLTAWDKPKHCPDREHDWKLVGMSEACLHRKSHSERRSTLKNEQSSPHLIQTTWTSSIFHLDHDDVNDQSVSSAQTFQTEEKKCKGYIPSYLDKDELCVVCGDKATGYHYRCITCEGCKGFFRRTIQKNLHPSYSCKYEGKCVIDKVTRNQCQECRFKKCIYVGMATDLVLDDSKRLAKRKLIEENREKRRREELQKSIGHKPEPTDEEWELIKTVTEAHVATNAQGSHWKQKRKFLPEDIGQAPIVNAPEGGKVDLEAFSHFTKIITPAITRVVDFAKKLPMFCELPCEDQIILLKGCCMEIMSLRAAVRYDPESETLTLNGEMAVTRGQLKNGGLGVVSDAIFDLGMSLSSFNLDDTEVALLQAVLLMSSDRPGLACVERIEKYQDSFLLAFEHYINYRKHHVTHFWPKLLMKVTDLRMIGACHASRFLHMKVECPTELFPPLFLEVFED

As for `CC(C)C[C@H]1C(=O)N2CCC[C@@H]2[C@]2(O)O[C@](NC(=O)[C@H]3C=C4c5cccc6[nH]c(Br)c(c56)C[C@H]4N(C)C3)(C(C)C)C(=O)N12`, in [1], the compound was called inactive.
Consider `COc1ccc(C(=O)Nc2ccccc2)cc1[N+](=O)[O-]`, for which the Potency in assay [2] and in assay [3] was greater than 92 µM in each case. Also, in assay [4], the activity change, negative = cytotoxicity is -4%. In addition, the Potency entry in assay [5], in assay [6], in assay [7], in assay [8], in assay [9] and in [10] was “inactive” each time. Also, the Potency result in [11] and in [12] was “inactive” each time.
As to `COc1ccccc1OC[C@H](O)CN1CCN(CC(=O)Nc2c(C)cccc2C)CC1`, the outcome in assay [1] was inactive.
Still for that read-out and setting: the value for `CC(C)(C)[C@@]1(O)CCN2C[C@@H]3c4ccccc4CCc4cccc(c43)[C@@H]2C1` was “inactive”; that for `COC(=O)[C@H]1[C@H]2C[C@H]3c4[nH]c5ccccc5c4CCN3C[C@@H]2CC[C@@H]1O` was “inactive”; that for `CO/N=C(\C(=O)N[C@@H]1C(=O)N2C(C(=O)O)=C(CSc3nc(=O)c(O)nn3C)CS[C@@H]12)c1csc(N)n1` was “inactive”.
For the compound `CN[C@@H](CC(C)C)C(=O)N[C@@H]1C(=O)N[C@H](CC(N)=O)C(=O)N[C@H]2C(=O)N[C@H]3C(=O)N[C@H](C(=O)N[C@H](C(=O)O)c4cc(O)cc(O)c4-c4cc3ccc4O)[C@H](O)c3ccc(c(Cl)c3)Oc3cc2cc(c3O[C@@H]2O[C@@H](CO)[C@@H](O)[C@@H](O)[C@H]2O[C@H]2C[C@](C)(N)[C@H](O)[C@H](C)O2)Oc2ccc(cc2Cl)[C@@H]1O`, the call in assay [1] was inactive.
Consider `CCCCCCCCOc1ccc(C(=O)O)cc1`, for which the Potency in assay [2] and in assay [3] was greater than 92 µM throughout. For the same compound, the activity change, negative = cytotoxicity in [4] is -7.43%. Further, the Potency entry in assay [13], in assay [5], in assay [6], in assay [14], in assay [7] and in assay [15] was “inactive” throughout. In addition, the Potency result in [8], in [9], in [10], in assay [11], in assay [12] and in assay [17] was “inactive” each time. Moreover, the activation in [16] is 8.38%. Further, the max response in [18] is 13.3%. In addition, the result in assay [19] was inactive.
For `CC(=O)c1ccc(Cl)c(Cl)c1Cl`, the Potency in assay [2] and in assay [3] was greater than 92 µM each time. In addition, the activity change, negative = cytotoxicity in assay [4] was -12.1%. The Potency result in [13], in assay [5], in assay [6], in assay [14], in assay [7] and in [15] was “inactive” each time. The Potency entry in assay [8], in assay [9], in assay [11] and in assay [17] was “inactive” throughout. For the same compound, the activation in [16] was -0.636%. For the same compound, in assay [18], the max response is -2.86%. In [19], the result was inactive.
For `CCC(Cl)CC(Cl)C(Cl)C(Cl)C(Cl)C(C)Cl` (centres undefined), the Potency is greater than 92 µM in assay [2], greater than 92 µM in [3] and 66.8 µM (active) in [20]. In addition, the activity change, negative = cytotoxicity in assay [4] was -24.5%. Also, the Potency entry in assay [13], in [5], in assay [6], in assay [14], in assay [7] and in [15] was “inactive” each time. Moreover, the Potency entry in assay [10], in assay [11] and in assay [17] was “inactive” throughout. Besides, the activation in assay [16] was -0.274%.
As to `Oc1ccc(O)c2c(O)cccc12`, in assay [4], the activity change, negative = cytotoxicity is -30.1%. Also, the Potency is 50.1 µM (active) in assay [14], 50.1 µM (active) in assay [15], 42.2 µM (active) in assay [20] and 66.8 µM (active) in assay [12]. In addition, the Potency result in assay [9] and in assay [10] was “inactive” in each case. The max response in assay [18] was 1.1%. The outcome in [19] was inactive.
